# GRK2 inh: compounds blocking aptamer binding on GRK2 – biochemical, human GRK2, bead flow cytometry, HTS, primary screen. AID 488847, 2010. Beta-adrenergic receptor kinase 1 (Homo sapiens), P25098. hit rate 0.59% among 330,000. FAM-aptamer displacement from GRK2. inhibition of aptamer binding, % at 10 µM;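 active = inhibition of aptamer binding above 40%, roughly 3 SD of noise, on plates passing a quality check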;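 note: median bead fluorescence of bound FAM aptamer so fluorescent compounds give negative values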
# Rce1 inh: yeast Rce1p protease inhibitors, primary screen, biochemical, fluorescence, cell-free homogeneous. CAAX prenyl protease 2 (Saccharomyces cerevisiae (strain ATCC 204508 / S288c)), Q03530. yeast membranes, quenched prenylated peptide cleavage fluorescence. calls only. hit rate 0.27% among 290,000;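 active = fall in fluorescence gain of 50% or more versus controls, with final raw signal at or below 3038400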;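 note: plate controls were neutral control wells for no effect and wells lacking membranes for full effect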
# Efflux pump inh: inhibitors of Candida efflux pumps in yeast, primary screen, S. cerevisiae, Nile Red, multiplex; S. cerevisiae Candida pump triplex; inhibition, % at 10 µM; hit rate 0.44% among 330,000;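 active = plate passing quality check with inhibition over a set limit, or well fluorescence over plate mean plus 4 SD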;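 note: Nile Red retained in pooled yeast measured as flow cytometry median fluorescence; 0% = buffer negative control and 100% = Enniatin B positive control; higher means more Nile Red kept so more efflux inhibition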
# Rtt109 Vps75: inhibitors of C. albicans Rtt109/Vps75 HAT, primary screen, biochemical, ThioGlo CoA-SH fluorescence, plate reader. Histone acetyltransferase RTT109 (Candida albicans (strain SC5314 / ATCC MYA-2876)), …. purified Rtt109/Vps75, 4 h. inhibition, % at 34.9 µM. hit rate 0.16% among 330,000. AID 540336, 2011;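 active = inhibition of at least 50% in every replicate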
# ALR inh: inhibitors of human ALR sulfhydryl oxidase, primary screen, biochemical, H2O2 detection, HRP-luminol luminescence, single point. FAD-linked sulfhydryl oxidase ALR (Homo sapiens), P55789. purified ALR, DTT oxidation. inhibition, % (no concentration beside the values). hit rate 3.8% among 290,000. AID 485317, 2010;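 active = mean replicate inhibition above about 79%, with every replicate also reaching it, limit read from the data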
# HDAC3 inhib: HDAC3 deacetylase inhibitors, primary screen, biochemical, fluorescence, cell-free homogeneous; Histone deacetylase 3 (Homo sapiens), O15379; AID 2718, 2010; hit rate 0.15% among 320,000; inhibition, % at 8.3 µM; recombinant HDAC3, fluorogenic peptide/trypsin coupled; in the data active = inhibition above about 26%, passing the limit was not always enough
# Target sequence (O15379 whole entry, looked up): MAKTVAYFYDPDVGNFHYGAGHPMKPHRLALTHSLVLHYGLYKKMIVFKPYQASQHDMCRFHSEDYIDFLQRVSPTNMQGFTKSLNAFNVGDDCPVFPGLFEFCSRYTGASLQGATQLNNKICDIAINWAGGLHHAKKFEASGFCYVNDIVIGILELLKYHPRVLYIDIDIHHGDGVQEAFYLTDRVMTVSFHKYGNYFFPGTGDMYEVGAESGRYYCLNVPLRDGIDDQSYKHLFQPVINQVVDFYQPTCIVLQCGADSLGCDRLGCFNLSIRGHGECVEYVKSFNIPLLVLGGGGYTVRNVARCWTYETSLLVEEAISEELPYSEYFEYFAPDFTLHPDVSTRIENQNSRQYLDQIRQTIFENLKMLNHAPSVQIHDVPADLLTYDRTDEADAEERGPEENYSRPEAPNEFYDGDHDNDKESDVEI
# The depositor's hits bear a star; i = inactive; . = no result given; + = active, no number. Sampled rows, rich in hits. Any-hit rate of the full collection: about 4.5%.
SMILES,GRK2 inh,Rce1 inh,Efflux pump inh,Rtt109 Vps75,ALR inh,HDAC3 inhib
CC(C)NC(=O)C(c1ccc(F)cc1)N(Cc1ccco1)C(=O)CCC(=O)Nc1ccccn1 (stereo not drawn),2,i,0,3,0,-5
CC(C)(C)c1cc(CN2CCCC(O)C2)c(O)c(C(C)(C)C)c1 (stereo not drawn),0,i,0,10,35,36*
COc1ccc(C2(c3ccc(OC)cc3)NC(=O)N(CC(=O)Nc3ccc(OC)c(OC)c3)C2=O)cc1,0,i,0,18,-2,7
COc1ccc(-c2cc(-c3nc4ccccn4c3NCc3ccccc3)ccc2OC)cc1,1,.,0,-5,0,-9
Cn1nc(C(C)(C)C)cc1C(=O)NN1CCOCC1,4,i,0,7,-9,-4
O=C(c1cccs1)N1CCc2c([nH]c3ccccc23)C1c1ccc(Cl)cc1 (stereo not drawn),0,i,0,-6,.,6
CC(=O)Nc1ccc(S(=O)(=O)Nc2nc3ccccc3nc2Nc2ccc(S(N)(=O)=O)cc2)cc1,2,i,0,6,-6,-37
Cc1ccccc1-c1nc(CS(=O)CC(=O)NCCN2CCOCC2)c(C)o1 (stereo not drawn),0,i,0,-3,99*,-3
COc1ccccc1NS(=O)(=O)c1ccc(C)c(C(=O)N2CCN(c3ccc(O)cc3)CC2)c1,0,.,0,2,99*,2
COc1ccc(C2CC(=O)C(C(c3ccc(O)cc3)C3C(=O)CC(c4ccc(OC)cc4)CC3=O)C(=O)C2)cc1 (stereo not drawn),52*,i,0,.,3,-4
Cc1ccccc1OCC(=O)Nc1ccc(Cc2ccncc2)cc1,2,.,0,-1,-17,3
Cc1cc(SCC(=O)c2ccc(O)c(O)c2)n2nc(C)c(-c3ccccc3)c2n1,0,i,0,14,96*,-1
CC(OC(=O)CCCC(=O)Nc1ccc(F)cc1)C(=O)c1ccccc1 (stereo not drawn),0,i,0,-4,-7,6
CCOC(=O)N1CCC(NC(=O)c2cc(-c3ccc(F)cc3)[nH]c2C)CC1,3,i,0,28,98*,0
CCOC(=O)N1CCN(c2ccncc2S(=O)(=O)N2CCCCC2)CC1,3,.,0,-13,-15,-8
Cc1ccc(/C=N/Nc2ccc(C(=O)O)cc2)s1,3,i,0,21,99*,3
CCN(CC)c1ccc(NC(=O)CN2CCN(c3ccc(F)cc3)CC2)cc1,0,i,0,4,79*,2
CCCN(CC(=O)Nc1ccccc1C)C(=O)c1ccc(N2CCCC(C)C2)c([N+](=O)[O-])c1 (stereo not drawn),.,.,.,3,.,.
COC(=O)[C@@]12CCCN1[C@H](c1ccc(-c3ccc(Cl)c(Cl)c3)cc1)[C@H]1C(=O)N(C)C(=O)[C@H]12,0,i,0,-3,-10,5
CCCCOc1ccc(CC(=O)NO)cc1,1,i,0,4,91*,14
O=C(COc1coc(CN2CCN(c3ccccc3)CC2)cc1=O)NCC1CCCO1 (stereo not drawn),4,i,0,-2,93*,5
COc1cc(/C=N/NC(=O)c2cc(C)oc2C)ccc1O,1,i,0,-5,99*,-1
CCCCC(=O)Nc1cccc(NC(=O)c2cccnc2Cl)c1,1,i,0,-13,-6,1
Cc1c(C(=O)N2CCCCC2)c(S(=O)(=O)NCc2ccc(N(C)C)cc2)c(C)n1C,0,i,0,0,98*,10
COc1ccccc1NC(=O)c1ccc(NC(=O)CSc2ncccn2)cc1,1,i,0,-3,-8,2
COc1ccccc1CNc1ccc(N2CCOCC2)c(C(=O)O)c1,2,i,0,-1,99*,-10
O=C(O)CCCCN1C(=O)/C(=C\c2ccc(OCc3ccccc3)c(OCc3ccccc3)c2)SC1=S,100*,i,-2,5,-8,1
